{"source": "the supplement of paper PMC6555819"}
{"test_system": "PPARg:RXRa DBDmut IVT, anti-RXR (DBD mutation: RXRa K156A/R161A, NR concentration 270 nM, RXRa partner concentration 90 nM)", "assay": "PBM binding z-score (relative to random genomic background probes); higher = stronger binding; sequences stand for … in GC…GCGATTGACAGCGTAGAATGAAGG", "outline": "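Binding z-scores take random background probes as their reference. They come from custom Agilent 4×180K protein-binding microarrays incubated 1 h with ligand-free nuclear receptor dimers, with antibodies against each partner (one per run) detecting binding. Scanned fluorescence was regression-normalized.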"}
{"sequence": "TCTCGGAGGACACGAAAGGCCAGAGCTCGACATC", "PBM binding z-score": 1.19}
{"sequence": "TGTCAAAGTTCAAAGGTAACGGAAGTATCCACAC", "PBM binding z-score": 0.604}
{"sequence": "GCTGCTAGATCAGGTTGGTCAGCTAACGGGTACG", "PBM binding z-score": -0.422}
{"sequence": "TCATATAGGTAAATCCTAGGTGAAAGTCCGATCT", "PBM binding z-score": 3.48}
{"sequence": "GCTTACGGGTCAAAGGCTATAGCATGAATAGAAT", "PBM binding z-score": 3.78}
{"sequence": "TCAAGTAGGTTAGGGGCATTCAGAATGGCGTCGA", "PBM binding z-score": 4.59}
{"sequence": "ATCTCAAGGTAACAAGTTCAGTGAAAGAGAGGAC", "PBM binding z-score": 0.525}
{"sequence": "CCGACTGGGGCAGAAAGGTTACTATACCATCCGG", "PBM binding z-score": 2.21}
{"sequence": "CTCGAAAGGTCGTGCTCAGGTGCGTATACCAAAC", "PBM binding z-score": 0.285}
{"sequence": "CCGACTGGGGCATAAGGGTACCATAAGCCAGCCC", "PBM binding z-score": 1.55}
{"sequence": "TGTCAAAGTTGAAAGGTAACGTAAGTATCCACAC", "PBM binding z-score": -0.206}
{"sequence": "TCGAGTAGGTAAGGGGCATTCAGAATGGCGTCGA", "PBM binding z-score": 1.59}
{"sequence": "CCTACTGGGCCATTCAGAGGTCATTGGTCATATG", "PBM binding z-score": 3.85}
{"sequence": "CAAACTAGGTCAAAGTCAAAGTCGGTTTGTGCCA", "PBM binding z-score": 8.48}
{"sequence": "CAAACTAGGTCAAGAGGTCAACGTCCGCTTCCCG", "PBM binding z-score": 8.45}
{"sequence": "CATACAGGGTCAGCTAGGCCAGAGTCGGGACGGC", "PBM binding z-score": 1.33}
{"sequence": "GCTTGTATATCAAGGTTAAGAAAGACTAAGCTAA", "PBM binding z-score": 0.247}
{"sequence": "ATATGTAGGTTAGCGGGTCATTCAGTTTGCGCAT", "PBM binding z-score": 7.62}
{"sequence": "CGTCCAAGGTCGATGCTAGGTCAGTGAAAGCATT", "PBM binding z-score": 0.324}
{"sequence": "GCAGACAGGTGAAACGCAGGTTACTCAGGGTGGC", "PBM binding z-score": 1.13}
{"sequence": "CGTCCAAGGTCATAGTAGGTCAGTGAAGACAGAT", "PBM binding z-score": 4.15}
{"sequence": "ATCTCTAGGTAAGACTCAGTTCTGTGAAGAACGC", "PBM binding z-score": 1.91}
{"sequence": "TCTCCTAGGTCAACGATGGTCAGCTAATCTGCTA", "PBM binding z-score": 4.1}
{"sequence": "GGAATGAGGGCATTCGAGTTGATAGCATGGCGAT", "PBM binding z-score": 4.4}
{"sequence": "GGAACGAGGGCAAGTTGAGAGCAGAGTTTGATGG", "PBM binding z-score": 3.69}
{"sequence": "TCTTGTAAATCAACAGGAGGTTAAGAAAGATCGA", "PBM binding z-score": 1.98}
{"sequence": "CTACCAAGGTGAACAAGATCGTTGATTACTATTC", "PBM binding z-score": 2.44}
{"sequence": "ATCTGTAGGTAACAAGTTCAGTGAAAGAGAGGAC", "PBM binding z-score": 2.85}
{"sequence": "CCGAGCAGGTTATGGGGCATTCAGGCAACGGTGA", "PBM binding z-score": 0.393}
{"sequence": "GGAACGTGGGCAAGTTGATAGCAGAGTTTGATGG", "PBM binding z-score": 0.19}
{"sequence": "TCGGGTAGGTTAGGGGCATTCAGAATGGCGTCGA", "PBM binding z-score": 1.55}
{"sequence": "ACTGGGAGGACAAAGGTCAGAGCTACGCCAGTGA", "PBM binding z-score": 0.413}
{"sequence": "CGTCCAAGGTCTATGCTAGGTCAGTGAAAGCATT", "PBM binding z-score": 0.0727}
{"sequence": "TCGAGAAGGTTACCAATGGGGCATTCAGCTTTCT", "PBM binding z-score": 1.39}
{"sequence": "GCATATAGGTAATACAAGCTGAAAGTCCGATTGT", "PBM binding z-score": 3.93}
{"sequence": "TCTTGTAGATCAACAAGAGGTTAAGAAAGATCGA", "PBM binding z-score": 1.35}
{"sequence": "ACTAGCAGGCCATGGGTCACTCAAGATTAGTCCG", "PBM binding z-score": 0.912}
{"sequence": "CGAACTAGGTAAGAACAGGACAGTGAAGGATGAT", "PBM binding z-score": 3.73}
{"sequence": "ACTAGTTCGTCAGCTGAGGTCACACACAATTCGG", "PBM binding z-score": 0.735}
{"sequence": "TAGCCTGGGTCATTGGGCCAGTATAGTACGCATC", "PBM binding z-score": 1.27}
